Screening data from PubChem BioAssay.
Hits are enriched below; roughly 0.9% of the tested compounds scored in any of these assays.
TR-FRET SRC-2 ct: TR-FRET signal artefacts, primary screen, artefact control for PPARgamma SRC-2 agonist project, biochemical | AID 1049, 2008 | TR-FRET artefact counter-screen; stronger effect = higher value | 0.4% of 200,000 active | TR-FRET ratio at 8 µM
PPARg SRC-2 ag: agonists of PPARg-SRC-2 recruitment, primary screen, biochemical, HTS; PPARgamma LBD-SRC-2 recruitment; 0.34% of 200,000 active; AID 1032, 2008; activation, % at 8 µM; in the data active = activation above about 22%;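 note: 0% = vehicle and 100% = reference agonist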
Target sequence (P37231 whole entry, looked up, the tested form may be a part): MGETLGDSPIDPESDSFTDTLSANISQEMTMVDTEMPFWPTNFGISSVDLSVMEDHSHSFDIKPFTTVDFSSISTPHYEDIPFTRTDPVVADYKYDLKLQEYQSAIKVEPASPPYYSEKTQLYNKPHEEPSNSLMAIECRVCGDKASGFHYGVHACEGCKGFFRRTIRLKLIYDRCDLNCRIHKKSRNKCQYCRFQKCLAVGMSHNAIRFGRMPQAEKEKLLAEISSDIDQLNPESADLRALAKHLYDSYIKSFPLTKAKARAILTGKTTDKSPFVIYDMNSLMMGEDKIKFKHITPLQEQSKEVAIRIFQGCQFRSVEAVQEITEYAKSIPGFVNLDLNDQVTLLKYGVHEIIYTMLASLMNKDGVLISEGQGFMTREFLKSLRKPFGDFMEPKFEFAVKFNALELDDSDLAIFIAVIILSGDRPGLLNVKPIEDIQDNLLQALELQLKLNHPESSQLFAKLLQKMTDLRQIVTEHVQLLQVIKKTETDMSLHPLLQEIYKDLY
SRC1 TRFRET art: TR-FRET detection interference compounds, primary screen, artefact control for PPARgamma SRC-1 recruitment agonists, biochemical, TR-FRET emission ratio; AID 1051, 2008; TR-FRET ratio at 8 µM; 0.34% of 99,000 active; TR-FRET detection artefact counter-screen; stronger effect = higher value; in the data active = TR-FRET ratio above about 2300
PPARg SRC1 recr: PPARgamma agonists recruiting SRC-1 coactivator, primary screen, biochemical; Peroxisome proliferator-activated receptor gamma (Homo sapiens), P37231; PPARgamma-SRC-1 coactivator recruitment biochemical assay; activation, % at 8 µM; 0.41% of 200,000 active; AID 631, 2007; in the data active = activation above about 19%;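 note: 0% = DMSO and 100% = reference agonist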
PPARg SRC-3 ag: PPARgamma agonists recruiting SRC-3 coactivator, primary screen, biochemical | Peroxisome proliferator-activated receptor gamma (Homo sapiens), P37231 | biochemical PPARgamma/SRC-3 coactivator recruitment assay | activation, % at 8 µM | 0.26% of 200,000 active; in the data active = activation above about 23%;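 note: 0% = DMSO and 100% = reference agonist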
SRC3 TRFRET art: TR-FRET detection interference compounds, artefact control for PPARgamma SRC-3 recruitment agonists, biochemical, TR-FRET ratio; 0.39% of 99,000 active; TR-FRET ratio at 8 µM; TR-FRET artefact counter-screen, PPARgamma/SRC-3 format; stronger effect = higher value; AID 1048, 2008
* marks the source's active call; other numbers are inactive results; nt = no result shown; + = active, no number. Cut-off read from the data, not from the text of the source, unless noted: active = TR-FRET ratio above about 2000; inactive = the rest.

SMILES | TR-FRET SRC-2 ct | PPARg SRC-2 ag | SRC1 TRFRET art | PPARg SRC1 recr | PPARg SRC-3 ag | SRC3 TRFRET art
CCCCCCNS(=O)(=O)c1ccc(NC(=O)C2CCCO2)cc1 (configuration not stated) | 1485 | -3 | 1567 | 3 | 7 | 1510
O=C(COC(=O)c1sc2ccccc2c1Cl)NC1CCCCC1 | 4050* | 115* | 1999 | 6 | 5 | 1619
CN1/C(=C\C(=O)CSc2nnc(NCc3ccccc3)s2)C(C)(C)c2ccccc21 | 1667 | -3 | 1935 | 12 | 2 | 2062*
CCC1CCCCN1C(=O)CSc1nc(N)cc(N)n1 (configuration not stated) | 1990* | 0 | 1816 | 0 | 1 | 1654
S=c1nc(-c2ccccc2Br)[nH][nH]1 | 1310 | 4 | nt | 2 | 13 | nt
COc1ccc(/C=c2\s/c(=C(/C#N)C(=O)NCc3ccco3)n(-c3ccccc3)c2=O)cc1 | 1506 | -5 | 1726 | -6 | -1 | 1411
Cc1n[nH]c(C)c1CCc1nc2c3ccccc3nc(SCC(N)=O)n2n1 | 1450 | 0 | nt | 0 | 5 | nt
O=C(/C=C/c1ccc(Br)cc1)c1ccc(NC(=O)c2ccco2)cc1 | 5699* | 1 | 2646* | 4 | 6 | 14077*
COc1ccc(OC)c2c1sc(=NC(=O)C(C)(C)C)n2C | 4080* | 121* | nt | 4 | 32* | nt
O=C(COC(=O)CSCc1ccccc1)NCc1ccccc1 | 1536 | -3 | 1600 | -6 | -3 | 1456
Cc1cccc[n+]1CC(=O)N1c2ccccc2Sc2ccccc21 | 1329 | 1 | 1739 | 3 | 6 | 1557
O=C(c1ccco1)n1nc(-c2cccnc2)nc1NCc1ccco1 | 1499 | -6 | 1584 | 12 | -2 | 1660
O=[N+]([O-])c1ccc(N/N=C/c2cn(Cc3ccc(F)cc3)c3ccccc23)nc1 | 1758 | 8 | 1858 | 4 | -2 | 1480
CCn1c(O)c(C=Nc2ccccc2)oc1=S | 1976* | 8 | nt | 11 | 5 | nt
O=S(=O)(Nc1ccc(C(F)(F)F)cc1)c1cnc[nH]1 | 1467 | 6 | 1541 | 8 | -1 | 1657
CCN(CC)CCCNC(=O)c1ccc2c(SCC(=O)O)c3c(nc2c1)CCC3 | 1661 | 23* | 1924 | 9 | 5 | 1780
Cc1nnc2sc(-c3ccc(NC(=O)c4ccc(-c5ccc(Cl)cc5Cl)o4)cc3)nn12 | 1494 | -9 | nt | 19* | -1 | nt
Cc1ccc(C)c(S(=O)(=O)N2CCN(CC(=O)Nc3sccc3C#N)CC2)c1 | 1734 | 2 | 1942 | 5 | 8 | 2054*
Oc1ccc(Cl)cc1C1=NNC(c2cc(Br)cc3c2OCOC3)C1 (configuration not stated) | 1882 | 11 | 2488* | 17 | 17 | 1946
Cc1ccc(OCCn2cc(/C=C3\C(=O)NN(c4ccccc4)C3=O)c3ccccc32)cc1 | 1700 | 1 | 1900 | -2 | -4 | 1493
COc1ccc2nc(C)cc(SCC(=O)Nc3c(C)cccc3C)c2c1 | 1994* | 26* | 2033 | -3 | 10 | 2003
CCC1=NN(C(=O)Cc2ccc(OC)c(OC)c2)C(O)(C(F)(F)F)C1 (configuration not stated) | 1540 | 1 | 1331 | -6 | -4 | 1556
Cc1cc(C)c2c(c1)NC(c1cc3c(cc1Br)OCO3)C1CC=CC21 (configuration not stated) | 1654 | 6 | 3042* | 45* | 0 | 1516
COc1ccc(CCNC(=O)CCCn2c(SCC(N)=O)nc3cc4c(cc3c2=O)OCO4)cc1OC | 1440 | -1 | 1617 | 0 | -3 | 1506
CCC(=O)N1CCN(c2nc3ccccc3s2)CC1 | 1508 | 4 | nt | 0 | 9 | nt
SMILES | TR-FRET SRC-2 ct | PPARg SRC-2 ag | SRC1 TRFRET art | PPARg SRC1 recr | PPARg SRC-3 ag | SRC3 TRFRET art
CCCCc1cc(=O)oc2cc(C)cc(O)c12 | 1941 | 14 | nt | 7 | 17 | nt
COC(=O)Sc1nnc(-c2ccc(Br)cc2)o1 | 2802* | 54* | nt | 45* | 63* | nt
Cc1ccc(C2=NNC3(CCOC(C)(C)C3)S2)cc1 (configuration not stated) | 1410 | -2 | 1691 | -10 | -5 | 1493
O=C(c1cc(-c2cccs2)nc2ccccc12)N1CCN(S(=O)(=O)c2ccccc2)CC1 | 2313* | 2 | nt | -4 | -5 | nt
COc1ccc(C2CC(c3ccccc3)=NN2C(=O)COC(=O)c2cccc(S(=O)(=O)N3CCOCC3)c2)cc1 (configuration not stated) | 2061* | 16 | 2459* | 12 | 8 | 2328*
O=C(Nc1nc2ccccc2c(=O)[nH]1)c1ccccc1SCc1ccccc1 | 1370 | 3 | 1612 | 1 | 2 | 2104*
CNC(=S)N1N=C(c2ccc(C)cc2)CC1c1cc(OC)ccc1OC (configuration not stated) | 1638 | 5 | 2589* | 11 | 6 | 2547*
O=C(COc1cccnc1[N+](=O)[O-])NCc1ccco1 | 1590 | -6 | 1689 | 4 | -4 | 1561
Cc1[nH]nc2c1C(c1ccc(-c3ccc(Cl)cc3)o1)C(C#N)=C(N)O2 (configuration not stated) | 1664 | 23* | 1928 | 7 | 4 | 1758
O=C(c1ccccc1)N1CCN(S(=O)(=O)c2cccc(NS(=O)(=O)c3ccccc3)c2)CC1 | 1658 | 7 | 1968 | -2 | 3 | 1706
COc1ccc(Nc2ccc(Nc3ccc(OC)cc3)nn2)cc1 | 1769 | 18 | 2360* | 13 | 14 | 1723
COc1ccc(OC)c(-c2csc(NC(=O)c3ccc(OCC4CCCO4)cc3)n2)c1 (configuration not stated) | 1749 | -2 | 1767 | 2 | -3 | 2496*
COc1cccc(/C=c2/s/c(=C(\C#N)C(=O)N3CCOCC3)n(-c3ccccc3)c2=O)c1 | 1688 | 4 | nt | 6 | 48* | nt
O=C(Cn1c(=S)[nH]c2ncccc2c1=O)NCCc1ccccc1 | 1713 | -2 | 2328* | 7 | 5 | 1703
Cc1ccc(C2=NC3(CCCCC3)NC2=S)cc1 | 1697 | -2 | 1722 | -2 | 0 | 1567
CC1CCc2c(sc3nc(SCC(=O)NCc4ccco4)nc(N)c23)C1 (configuration not stated) | 1582 | 14 | nt | 21* | 4 | nt
CCn1c2c(c3cc(OCC(C)C)ccc31)CCCC2=O | 1436 | 4 | nt | -4 | 3 | nt
COC(=O)c1sc(N2C(=O)c3oc4ccccc4c(=O)c3C2c2cccs2)nc1C (configuration not stated) | 1363 | -2 | nt | -6 | -2 | nt
